Source: PubChem BioAssay (EPA / NIEHS)
Records with an inconclusive call do not appear. Active and inactive are the calls of the source. Rule for the calls, unless noted: active = hit-call score of the fitted dose curve at least 0.9, where 1 is the maximum; inactive = score below 0.9.

tested on: Thyroperoxidase (TPO), gene 54314; experiment: CCTE_Simmons_AUR_rTPO: CCTE's Amplex UltraRed Assay for Thyroperoxidase (TPO) Inhibition, Simmons Lab (AID 2283662; active = hit-call score of the fitted dose curve at least 0.9, where 1 is the maximum;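 for AC50: potency for loss of signal meaning inhibition of peroxidase activity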)
Procedure, shortened: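 Endpoint is decreased Amplex UltraRed fluorescence after a 30-min, 37C reaction of rat thyroid microsomes with 300 uM H2O2. Eight test concentrations (5 nM–87.5 uM final) in 0.5% DMSO, three biological replicates each.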

Compound	outcome	AC50
CCCSP(=S)(OCC)Oc1ccc(SC)cc1 (centres undefined)	inactive	
CCOP(=S)(OCC)O/N=C(\C#N)c1ccccc1		20.7 µM (active)
Nc1ncn[nH]1		2.24 µM (active)
COc1ccc(N)cc1		1.44 µM (active)
COC(=O)Nc1cccc(OC(=O)Nc2cccc(C)c2)c1		0.398 µM (active)

tested on: not listed separately; experiment: CCTE_Simmons_CellTiterGLO_HEK293T: Viability Assessment in CCTE's Assays for Thyroperoxidase (TPO) Inhibition, Simmons Lab (AID 2283665; active = hit-call score of the fitted dose curve at least 0.9, where 1 is the maximum;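 for AC50: cells exposed to compound for 24 h before readout; actives reduce ATP signal below DMSO vehicle meaning cytotoxicity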)
Procedure, shortened: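 Luminescent ATP readout (CellTiter-Glo, 20 min at room temperature) after 24 hr exposure of HEK293T cells to 5 nM–87.5 uM final compound; signal loss relative to DMSO vehicle indicated cytotoxicity; dichlone titrated as positive control.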

Compound	outcome	AC50
Nc1ncn[nH]1	inactive	
COc1ccc(N)cc1		4.71 µM (active)
COC(=O)Nc1cccc(OC(=O)Nc2cccc(C)c2)c1	inactive	

tested on: not listed separately; experiment: STM_H9_OrnCyssISnorm_ratio: Stemina devTOX quickPredict H9 human embryonic stem cell (hESC)-based Assay for Ornithine (ORN):Cystine (CYSS) Ratio (AID 2283714; active = hit-call score of the fitted dose curve at least 0.9, where 1 is the maximum)
Procedure, shortened: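 H9 hESC, 72h, q24h re-dose; last-day media → acetonitrile deproteinization → UPLC-HRMS. ORN:CYSS ratio from isotope-normalized EIC areas, vs 0.1% DMSO; MTX references on each plate.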

Compound	AC50	outcome
O=[N+]([O-])c1ccc(Cl)c([N+](=O)[O-])c1	13.2 µM (active)	
Nc1ncn[nH]1		inactive
N#CCCC(Br)(C#N)CBr (centres undefined)	70.1 µM (active)	

read-out: not listed separately; experiment: CEETOX_H295R_MTT_cell_viability: Viability Assessment in the CeeTox HT-H295R MTT Assay (AID 2283718);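 for AC50: curve fitted both ways so AC50 may mark viability loss or gain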
Procedure, shortened: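 H295R cells prestimulated 48 h with 10 uM forskolin, then exposed 48 h to test chemical (0.1% DMSO final). Viability by MTT (0.5 mg/ml, 4 h, 37 C), absorbance 570/650 nm; percent change versus DMSO, bidirectional fit.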

Compound	AC50	outcome
CCOCn1c(-c2ccc(Cl)cc2)c(C#N)c(Br)c1C(F)(F)F	3.79 µM (active)	
O=[N+]([O-])c1ccc(Nc2ccccc2)cc1		inactive
Cc1cc(Cl)ccc1O		inactive
CCCSP(=S)(OCC)Oc1ccc(SC)cc1 (centres undefined)		inactive
CCOP(=S)(OCC)O/N=C(\C#N)c1ccccc1		inactive
Oc1c(Br)cc(Br)cc1Br	93.6 µM (active)	
Cc1ccccc1OP(=O)(Oc1ccccc1C)Oc1ccccc1C		inactive
Oc1cccc(-c2ccccc2)c1		inactive
CC(C)(C)c1cc([N+](=O)[O-])cc(C(C)(C)C)c1O		inactive
OC[P+](CO)(CO)CO	2.83 µM (active)	
OC(Cc1ccccc1Cl)(Cn1cncn1)C1(Cl)CC1 (centres undefined)		inactive
CC(C)=CC1C(C(=O)OCc2cccc(Oc3ccccc3)c2)C1(C)C (centres undefined)	9.92 µM (active)	
c1cc[c]([Sb]([c]2ccccc2)[c]2ccccc2)cc1	37.6 µM (active)	
